Measured values taken from the supplement of paper PMC3334620.
Whole data set: some 33,000 sequences, median “E-score (-0.5 to 0.5)” near -0.0059, cut for the highest 2% near 0.26. The sample as a whole holds a higher share of the highest values than the screen did.

Target: T1, Cin5 (UniProt P40917)
T1 sequence: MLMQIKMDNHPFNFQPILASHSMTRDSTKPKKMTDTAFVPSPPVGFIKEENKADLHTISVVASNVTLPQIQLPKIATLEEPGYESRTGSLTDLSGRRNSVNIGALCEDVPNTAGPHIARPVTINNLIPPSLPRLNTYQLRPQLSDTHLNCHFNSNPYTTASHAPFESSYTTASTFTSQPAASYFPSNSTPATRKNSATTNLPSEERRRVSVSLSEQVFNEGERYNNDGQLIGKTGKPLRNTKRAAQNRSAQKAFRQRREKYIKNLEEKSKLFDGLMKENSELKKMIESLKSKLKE
Assay: PBM E-score (8-mer binding enrichment) (E-score (-0.5 to 0.5)); higher = stronger / more preferred TF binding
Details: protein concentration: 100 nM; construct: GST-full length
Procedure: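 Universal 'all 10-mer' protein binding microarrays (Agilent AMADID 015681) probed with GST-tagged S. cerevisiae TFs (full-length or DBD) made by in vitro transcription/translation (PURExpress), about 100-200 nM. Bound TF was detected with fluorescent anti-GST. Each ungapped 8-mer (which stands for itself and its reverse complement) is scored by the PBM enrichment score (E-score), a modified Wilcoxon-Mann-Whitney statistic from -0.5 to +0.5, computed with the Universal PBM Analysis Suite. Scale: above 0.35 generally sequence-specific binding.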

Sequence	PBM E-score
CGACACCC	-0.0488
ATCCGCGG	0.271
CTTAAACC	-0.192
AATCTCCG	0.0667
GCCAAGGA	-0.199
TATACAAA	0.169
AGAGACTC	-0.0094
GTGGAAGA	-0.192
AATTAATA	0.341
ATACAACC	0.0923
ACACGTAC	-0.0415
ATTACGAC	0.232
TGACGTCA	0.425
CGGTTGCA	-0.146
TCGAGTCA	-0.0465
ATAGTAAA	0.198
ACTATTCC	0.0567
GCTTACCC	0.00966
GTCATTAA	0.279
GAAAAACA	-0.0228
CAAGCTGA	0.233
AGAGAGCC	-0.283

Sequence	PBM E-score
AAATATAC	0.178
CCGCGTGC	-0.0723
AACAGCCG	-0.0368
AAAGCAGA	0.178
GTAATCTA	0.354
CGTGCTTA	0.273
ACTTCATC	-0.0118
GGATCAAA	0.0839
GTAGTCAC	-0.185
CAATTACA	0.242
GATATGAA	0.0853
CATATAAG	0.0464
GGGCGGTA	-0.169
AAGTTGCC	-0.0351
ACCCTTAG	-0.101
GAAATATC	0.111
TCAGATAA	0.184
CTAGTCAG	-0.0157
ATTATAAG	0.188
GATTAATC	0.145
ACCGGGAC	-0.0537
AACACTTA	0.154

Sequence	PBM E-score
AATAAGCA	0.176
GTTATAAA	0.198
GCAAAGTA	0.175
CACATAAG	0.109
CTACGTAA	0.24
CCTAATTA	0.0517
CTTACCAA	0.286
CAATCCCG	0.259
AAGACAAC	0.274
AAAATGGA	0.29
AACGTCGG	-0.0613
CCTAATAC	0.113
AACAAAAA	0.209
GATAACAA	0.1
AGGAGACC	-0.201
GAGGGGGA	-0.324
GAATTCTC	0.0994
AAATTATA	0.262
AGTATAAG	0.239
AGGACCGG	-0.294
TAACTAGA	0.306
CATGACAA	0.0097

Sequence	PBM E-score
CAACGTAA	0.204
AACTAATA	0.378
GGGGATTA	0.253
CACGGAAA	0.224
GAATAAAA	0.0288
CCCCCCCA	-0.464
CGCGATTA	0.263
CTGCTGAC	0.26
AGTTCTAC	-0.141
ATTCATTA	0.122
GATATCCA	0.183
CAGACTGG	-0.108
ATAAGCAA	0.349
AAGTCAGA	0.0006
AATTGGGG	0.0653
ACAGTTGG	0.016
AACCCAGA	-0.0895
GTGTTGAA	0.0739
CTTGCGTC	-2e-05
ATATACAC	0.134
